Sampled rows, rich in hits. Any-hit rate of the full collection: about 19%.
HepG2 viability: qHTS for Inhibitors of TGF-b: Cytotox Counterscreen | HepG2 CAGA-GFP viability, ATP luminescence, 18 h | AID 588856, 2011 | Potency, µM (series often up to 46.1 µM), most hits filed as cytotoxic | hit rate 0.76% among 410,000
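HepG2 CAGA-GFP cells (1000/well, DMEM with 1% FBS) received compound, then TGF-beta at 500 pg/mL final, and were incubated 18 hours at 37 degrees C. Viability was read by CellTiter-Glo luminescence. Media-only wells were set as complete cell-killing and DMSO as no toxicity.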
TDP1 cell CPT: qHTS for Inhibitors of human tyrosyl-DNA phosphodiesterase 1 (TDP1): qHTS in cells in presence of CPT; chicken DT40 Tdp1-/-;hTDP1 cells + 20 nM CPT, ATP luminescence, 48 h; Potency, µM (series often up to 46.2 µM), actives largely listed as inhibitors; hit rate 12% among 420,000; AID 686979, 2013; also: nearly all actives have a fitted effect of over 55% in size
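Chicken DT40 Tdp1-/- cells complemented with human TDP1, 400 cells/well, exposed to compounds plus 20 nM camptothecin for at least 48 h at 37 C; viability read as ATP content by CellTiter-Glo luminescence.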
DT40 TDP1 no CPT: qHTS for Inhibitors of human tyrosyl-DNA phosphodiesterase 1 (TDP1): qHTS in cells in absence of CPT. Potency, µM (titrated, usually from 46.2 µM), usual class: inhibitors. hit rate 15% among 420,000. DT40 Tdp1-/- hTDP1 cells, no CPT, ATP luminescence, 48 h; also: nearly all actives have a fitted effect of over 55% in size
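A cellular qHTS used chicken DT40 cells lacking endogenous Tdp1 but carrying stably transfected human TDP1. Compounds were applied without camptothecin, and cell growth kinetics were judged by ATP-dependent luminescence after ≥48 hr.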
ASM inhibitor: Inhibitors of Secretory Acid Sphingomyelinase (S-ASM): qHTS; Sphingomyelin phosphodiesterase (Homo sapiens), P17405; placental ASM, HMU-PC fluorogenic substrate, 60 min; Potency, µM (highest dose often 57.5 µM), actives largely listed as inhibitors; hit rate 0.006% among 340,000; AID 504937, 2011
Target sequence (P17405 47-631 limits assumed): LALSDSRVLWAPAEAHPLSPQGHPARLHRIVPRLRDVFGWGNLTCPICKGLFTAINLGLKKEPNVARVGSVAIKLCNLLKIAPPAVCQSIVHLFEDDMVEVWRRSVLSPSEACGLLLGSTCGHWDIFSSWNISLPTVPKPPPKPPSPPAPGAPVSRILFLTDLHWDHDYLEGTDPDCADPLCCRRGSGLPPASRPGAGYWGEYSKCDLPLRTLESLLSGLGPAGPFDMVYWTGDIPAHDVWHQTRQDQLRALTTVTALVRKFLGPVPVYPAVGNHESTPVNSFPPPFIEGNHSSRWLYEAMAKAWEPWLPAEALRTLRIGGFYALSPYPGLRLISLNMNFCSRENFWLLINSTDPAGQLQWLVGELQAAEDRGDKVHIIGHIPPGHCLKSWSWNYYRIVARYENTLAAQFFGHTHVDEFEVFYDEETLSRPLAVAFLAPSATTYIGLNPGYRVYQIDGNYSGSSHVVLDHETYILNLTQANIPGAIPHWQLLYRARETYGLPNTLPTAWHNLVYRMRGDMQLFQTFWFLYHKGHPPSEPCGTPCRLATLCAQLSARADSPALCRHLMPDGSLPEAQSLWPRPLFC
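HMU-PC0 cleavage (9 uM final) by human placental ASM, 60 min at 37 °C following 10 min compound exposure at RT; stopped at pH 10, fluorescence Ex 386/Em 447 nm.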
TGFb inhibitor: qHTS for Inhibitors of TGF-b | hit rate 1.2% among 410,000 | Potency, µM (series often up to 46.1 µM), usual class: inhibitors | HepG2 CAGA-GFP TGF-b/SMAD3 reporter, GFP fluorescence, 18 h; TGF-beta stimulated, 500 pg/mL final | AID 588855, 2011; also: nearly all actives have a fitted effect of over 65% in size
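Read-out: total well GFP (ex488/em500-530) summed from mean per-cell fluorescence. Cells: HEPG2 CAGA-GFP, 1% FBS DMEM, 18 h at 37 degrees C with 500 pg/mL final TGF-beta. Unstimulated wells served as the full-inhibition control; stimulated DMSO wells = 0%.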
IL1B secr inh: qHTS for Inhibitors of Inflammasome Signaling: IL-1-beta AlphaLISA Primary Screen; activity change, % at 57.5 µM; hit rate 4.7% among 360,000; THP-1 LPS/ATP IL-1B secretion, AlphaLISA, 16 h; active compounds read low; AID 743279, 2014; in the data active = activity change below about -50%; inconclusive = mostly about -30% to -49%
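THP-1 cells pretreated 1 hr with compounds (up to 57.5 uM final), then stimulated with LPS (250 ng/mL final) plus ATP (1.25 mM final); secreted IL-1B measured by AlphaLISA after 16 hr, decreased signal indicating inhibition.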
Each line names hits and unclear results; the compound was inactive in the other large screens. Unless noted, calls follow the shape of the dose curve; as a rule, active = well fitted curve in the direction sought with a large enough effect; inconclusive = small, poorly fitted or top-dose-only effect, or another doubt; inactive = no such curve, though single readings can be large; an effect the other way counts as inactive or inconclusive.

c1ccc(-n2ncc3c(NCCCN4CCOCC4)ncnc32)cc1	none
Cc1cccc(OCCC(=O)Nc2ccc(F)c(F)c2)c1	TGFb inhibitor inconclusive, IL1B secr inh inconclusive
COc1ccc(-n2c(-c3ccco3)nc3c(cnn3-c3ccccc3C)c2=O)cc1	TDP1 cell CPT inconclusive, DT40 TDP1 no CPT 23.1µM, TGFb inhibitor inconclusive
O=C(Cc1cccs1)NCCS(=O)(=O)N1CCN(c2cccc(Cl)c2)CC1	DT40 TDP1 no CPT inconclusive, TGFb inhibitor inconclusive
CCc1nc2ccc(C(=O)N3CCN(S(=O)(=O)CC)CC3)cn2c1N(CC)Cc1cccc(Br)c1	TDP1 cell CPT 23.1µM, DT40 TDP1 no CPT inconclusive, TGFb inhibitor inconclusive (no result: ASM inhibitor)
CCCCCC(=O)N1C[C@@H](O)[C@H](n2cc(COC(=O)c3ccccc3)nn2)C[C@@H]1c1ccc(Cl)cc1	none (no result: ASM inhibitor)
COc1ccc(NC(=O)CSc2nnnn2C2CCCC2)c(OC)c1	none
CN(C)C(=O)CCc1ccc2c3c([nH]c2c1)[C@]1(CCC2CCCC2)[C@@H](C(=O)N2CCOCC2)C[C@H](CC(=O)NCCCn2ccnc2)C(=O)N1CC3	none
Cc1cc(C)cc(Oc2ccc(NC(=O)C3CC=CCC3C(=O)O)cc2)c1 (stereo not drawn)	DT40 TDP1 no CPT 3.66µM
Cc1cc(C)c2nc(N(CCCN(C)C)C(=O)c3ccc4c(c3)OCCO4)sc2c1	TDP1 cell CPT 13µM, DT40 TDP1 no CPT 16µM, TGFb inhibitor inconclusive, IL1B secr inh -79
CCCn1c(N)c(Sc2ccccc2)c(=O)n(CCC)c1=O	TDP1 cell CPT inconclusive, DT40 TDP1 no CPT 15µM
N#Cc1cnc(N)c(Br)c1	none
OCCC1CN(C2CCN(c3ccccc3F)CC2)CCN1Cc1ccccc1 (stereo not drawn)	none
Cc1cccnc1C(NC(=O)C1CCN(Cc2cn(C)c3ccccc23)CC1)c1ccc(Cl)cc1 (stereo not drawn)	HepG2 viability 8.91µM, TDP1 cell CPT 4.61µM, DT40 TDP1 no CPT 4.61µM, TGFb inhibitor inconclusive, IL1B secr inh inconclusive (no result: ASM inhibitor)
Nc1c(C(=O)Nc2ccc3c(c2)OCCO3)nnn1CCc1ccccc1	TDP1 cell CPT 4.6µM, DT40 TDP1 no CPT 3.3µM, TGFb inhibitor inconclusive
CCOC(=O)C1CCN(C(=O)c2cc(S(=O)(=O)N3CCOCC3)ccc2C)CC1	none
Cc1cccc(C(=O)NCc2cn3cccc(C)c3n2)c1	none (no result: ASM inhibitor, IL1B secr inh)
CCCCCn1c(SCC#N)nc2cc(C(=O)NCC3CCCO3)ccc2c1=O (stereo not drawn)	TDP1 cell CPT inconclusive, DT40 TDP1 no CPT 23µM
COC(=O)C1=CN(c2ccc(N3CCOCC3)cc2)C(N)=C(C#N)C1c1ccccc1 (stereo not drawn)	TDP1 cell CPT inconclusive, DT40 TDP1 no CPT 18.4µM (no result: HepG2 viability, ASM inhibitor, TGFb inhibitor)
Cc1ccc(CN2CCC(CNC(=O)c3cnn(-c4ccccc4)c3C3CCN(C(=O)OC(C)(C)C)CC3)CC2)cc1	TDP1 cell CPT 15µM, DT40 TDP1 no CPT 15µM (no result: ASM inhibitor, IL1B secr inh)
COc1ccc(C(=O)N2CCN(C)C(=O)[C@@H]2C)cc1OC1CCN(C(C)=O)CC1	none
O=C(NCC1(N2CCOCC2)CCCC1)c1cnn(-c2nccc(-c3cccs3)n2)c1C1CC1	none (no result: HepG2 viability, ASM inhibitor, TGFb inhibitor, IL1B secr inh)
Cc1ccc(C(=O)N2c3ccccc3CC2C)o1 (stereo not drawn)	TDP1 cell CPT inconclusive
Cc1ccc(NC(=O)Cn2ncc(Cl)c(Cl)c2=O)cc1S(=O)(=O)N1CCCCC1	TDP1 cell CPT 7.3µM, DT40 TDP1 no CPT 3.3µM, TGFb inhibitor inconclusive, IL1B secr inh -75
Cc1nc2ccccc2c2oc(C(=O)N3CCN(C4CCCCC4)CC3)cc12	TDP1 cell CPT 21µM, DT40 TDP1 no CPT 12µM
Cc1cc(NC(=O)N2CCC(CN3CCOCC3)CC2)ccc1Br	TDP1 cell CPT inconclusive (no result: ASM inhibitor, IL1B secr inh)
O=C1NC[C@H](CCCCN2CCN(CC3CCCCC3)C(=O)C2=O)N(CCC2CCCCC2)C1=O	none (no result: HepG2 viability, ASM inhibitor, TGFb inhibitor)
CC(=C1SC(=S)NC1=O)c1ccccc1	none
Cc1c(Cl)cccc1NC(=O)Nc1c[nH]c(=O)[nH]c1=O	none (no result: ASM inhibitor, IL1B secr inh)
COc1ccc(-c2sc3ccccc3c2-c2cc(OC)ccc2C=O)cc1	TDP1 cell CPT inconclusive, DT40 TDP1 no CPT 21µM (no result: HepG2 viability, ASM inhibitor, TGFb inhibitor)

Screening data from PubChem BioAssay.
